Assay outcomes: PubChem BioAssay, several laboratories
Only some compounds are listed: those with a hit (about 27% of all), similar ones and a draw of the others.
CYP2C19 act = cytochrome P450 2C19 (human) activation; AID 1025; activation factor at 5 µM; recombinant CYP2C19, luciferin-H EGE luminescence; active compounds read high; 0 = fully inhibited enzyme, 1 = untreated enzyme; 96,000 tested, under 10 active; P33261;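 active means activation factor of at least 2 at 5 µM in the primary screen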
Target sequence (P33261 whole entry, looked up): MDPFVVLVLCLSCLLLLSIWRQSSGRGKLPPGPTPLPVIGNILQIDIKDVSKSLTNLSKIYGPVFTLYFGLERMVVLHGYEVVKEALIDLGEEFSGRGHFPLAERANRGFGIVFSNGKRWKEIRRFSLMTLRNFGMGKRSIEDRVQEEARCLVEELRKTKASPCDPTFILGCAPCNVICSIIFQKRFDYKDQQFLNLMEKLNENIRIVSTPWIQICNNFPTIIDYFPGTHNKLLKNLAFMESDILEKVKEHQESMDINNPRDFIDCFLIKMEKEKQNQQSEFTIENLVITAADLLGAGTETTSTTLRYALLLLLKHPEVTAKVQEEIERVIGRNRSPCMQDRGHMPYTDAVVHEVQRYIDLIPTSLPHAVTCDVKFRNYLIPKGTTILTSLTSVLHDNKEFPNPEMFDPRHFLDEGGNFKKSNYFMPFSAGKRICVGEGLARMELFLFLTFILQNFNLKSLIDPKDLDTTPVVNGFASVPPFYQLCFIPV
Cav32 inh = blocks human Cav3.2 T-type calcium channel; O95180; Cav3.2-expressing cells, Fluo-4 calcium fluorescence FDSS; active compounds read low; B-score at 10 µM; hit rate 4% among 100,000; AID 449739;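 active means single-dose well whose peak fluorescence ratio is a statistical outlier from its plate by either plate-standardised score or position-corrected B-score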
CYP2C9 activ = increases human cytochrome P450 2C9 activity. recombinant CYP2C9, luciferin-H conversion, luminescence; active compounds read high; factor 1 = untreated enzyme, 0 = blocked. activation factor at 5 µM. hit rate 1.4% among 96,000. AID 1024;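 active means activation factor of 2 or more for CYP2C9 at a 5 µM dose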
CYP2C19 inhib = inhibitors of human CYP2C19; CYP2C19 Supersomes, luciferin-H EGE luminescence, 30 min; hit rate 21% among 96,000; P33261; inhibition, % at 5 µM;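 active means CYP2C19 inhibition above a set limit at 5 µM in the primary screen, cut at about 50% in these data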
CYP2C9 inhib = inhibitors of human CYP2C9; P11712; CYP2C9 Supersomes, luciferin-H conversion, luminescence; inhibition, % at 5 µM; hit rate 20% among 96,000; AID 777;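 active means blocking of liver enzyme CYP2C9 beyond about 50% at 5 µM, limit read from the data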
Hits are given with their value; 0 = inactive; - = no result given.

SMILES	CYP2C19 act	Cav32 inh	CYP2C9 activ	CYP2C19 inhib	CYP2C9 inhib
CCOc1cc(C(=O)N2CCOCC2)ccc1OCc1ccccc1	0	0	0	0	0
C=CCNc1nc2c(c(=O)n(C)c(=O)n2C)n1CC(=C)C	-	0	-	-	-
CCOC(=O)N1CCN(C(=O)c2cc3cc(Br)ccc3oc2=O)CC1	0	0	0	0	0
O=C1C2CC=C(Cl)CC2C(=O)N1CC1OCCc2ccccc21 (stereo unspecified)	0	0	0	74.0	55.0
O=C(CSCc1c(Cl)cccc1Cl)NCc1cccnc1	0	0	0	54	0
CC1CC(C)CN(C(=O)CSc2nc(Cc3cccs3)nc3ccccc23)C1 (stereo unspecified)	0	0	0	0	71.6
CC(C)(C)n1nc2c(c1NC(=O)CCCc1ccccc1)CS(=O)C2 (stereo unspecified)	0	-	0	0	0
CCc1nnc(NC(=O)CSc2nc3ccccc3o2)s1	0	0	0	0	58.7
CC(=O)N(C)c1ccc(NS(=O)(=O)Cc2ccccc2)cc1	0	0	0	0	0
COc1ccc(NS(=O)(=O)c2cc(OC)ccc2NC(=O)c2cc(C)oc2C)cc1	0	0	0	91	0
CC(=O)C(Sc1ccc2nnc(-c3ccc(C)cc3)n2n1)C(C)=O	0	0	0	0	0
COc1ccccc1N1CCN(C(=O)Cn2nc(C(F)(F)F)c3c2CCC3)CC1	0	0	0	0	0
O=C(NCc1ccccc1C(F)(F)F)C1CC(c2cc(C(F)(F)F)cc(C(F)(F)F)c2)=NO1 (stereo unspecified)	-	0	-	-	-
COc1ccccc1C1=NOC(C)(c2sc(-c3ccc(Cl)cc3)nc2C)C1 (stereo unspecified)	-	0	-	-	-
